PubChem BioAssay (EPA / NIEHS)
Results filed as inconclusive are left out. Active and inactive are the calls of the source. Rule for the calls: active = hit-call score of the fitted dose curve at least 0.9, where 1 is the maximum; inconclusive = response in the unintended direction; inactive = score below 0.9.

Experiments:
[1] = ATG_XTT_Cytotoxicity: Cytotoxicity Assessment in the Attagene TRANS-FACTORIAL HepG2 Assay (AID 2283584)
Procedure, shortened: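 HepG2 human liver cells, transiently transfected with multiple GAL4-UAS reporter units, were dosed and read at 24 h by XTT as cell number. Loss of signal was fitted relative to DMSO negative control baseline.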

[2] = TOX21_p53_BLA_p2_viability: Viability Assessment in the Tox21 HCT-116 p53 Agonism Beta-lactamase Assay, Phase 2 (AID 2283591);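 note: compound exposure lasted 16 h at 37 °C; actives lower the ATP signal meaning cytotoxicity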
Procedure, shortened: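 HCT116 p53-bla cells, 4000/well, dosed after 5 h plating (217-fold dilution of DMSO stocks) and incubated 16 h at 37C. Viability taken as cellular ATP by CellTiter-Glo luminescence after 30 min RT; signal loss marks cytotoxicity.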

[3] = molecular target: Cellular tumor antigen p53 (Homo sapiens) (UniProt P04637); assay: TOX21_p53_BLA_p3_ratio: Tox21 HCT-116 p53 Agonism Beta-lactamase Assay, Ratio, Phase 3 (AID 2283596)
Sequence of Cellular tumor antigen p53 (Homo sapiens) (P04637 whole entry, looked up): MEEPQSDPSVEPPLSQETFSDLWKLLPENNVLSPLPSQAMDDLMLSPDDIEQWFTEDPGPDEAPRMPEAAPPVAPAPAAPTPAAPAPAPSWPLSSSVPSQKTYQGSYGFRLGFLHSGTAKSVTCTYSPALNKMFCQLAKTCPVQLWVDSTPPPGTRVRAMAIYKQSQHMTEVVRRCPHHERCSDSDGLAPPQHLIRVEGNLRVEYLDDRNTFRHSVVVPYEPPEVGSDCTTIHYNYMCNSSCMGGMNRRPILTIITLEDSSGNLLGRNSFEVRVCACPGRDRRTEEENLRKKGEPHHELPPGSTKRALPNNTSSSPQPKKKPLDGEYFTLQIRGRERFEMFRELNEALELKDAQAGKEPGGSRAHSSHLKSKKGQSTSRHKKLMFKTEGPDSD
Procedure, shortened: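 Cells were seeded at 4000/well, rested 5 h at 37C, then dosed with DMSO compound solutions (217-fold dilution) for 16 h. CCF4-AM substrate was loaded for 2 h at room temperature, and the 460/530 nm emission ratio was fitted for gain of signal versus DMSO.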

[4] = TOX21_p53_BLA_p4_viability: Viability Assessment in the Tox21 HCT-116 p53 Agonism Beta-lactamase Assay, Phase 4 (AID 2283597);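 note: hits lower the luminescence signal meaning cytotoxicity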
Procedure, shortened: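 Cytotoxicity was inferred from loss of CellTiter-Glo luminescence. HCT116 cells had been dosed with compounds after 5 h plating, incubated 16 h at 37C and 5% CO2, and exposed to the CCF4-AM substrate for 2 h.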

[5] = molecular target: Cellular tumor antigen p53 (Homo sapiens) (UniProt P04637); assay: TOX21_p53_BLA_p5_ratio: Tox21 HCT-116 p53 Agonism Beta-lactamase Assay, Ratio, Phase 5 (AID 2283599)
Procedure, shortened: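 HCT-116 p53-bla cells (4000/well) plated 5 h, dosed with compound (217-fold DMSO dilution) for 16 h at 37 C; CCF4-AM substrate 2 h at room temperature. Activity is the 460/530 nm emission ratio (405 nm excitation), fitted in gain-of-signal direction versus DMSO.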

[6] = molecular target: Cellular tumor antigen p53 (Homo sapiens) (UniProt P04637); assay: TOX21_p53_BLA_p4_ratio: Tox21 HCT-116 p53 Agonism Beta-lactamase Assay, Ratio, Phase 4 (AID 2283601)
Procedure, shortened: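 HCT-116 p53 beta-lactamase reporter cells (4000/well) preincubated 5 h, then compound (217-fold dilution of DMSO stock) for 16 h at 37C. CCF4-AM substrate added 2 h at room temperature; 460/530 nm emission ratio fitted upward versus DMSO.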

[7] = Tanguay_ZF_120hpf_YSE_legacy: (Legacy) Oregon State University Tanguay Lab 120 Hour Post-fertilization zebrafish Assay for Yolk Sac Edema (AID 2283634);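 for AC50: actives raise the incidence of yolk sac edema above the DMSO baseline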
Procedure, shortened: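 Tropical 5D wild-type embryos, dechorionated with pronase at 4 hpf, were exposed singly from 6 hpf to 120 hpf under static, sealed, dark conditions at 28C with 0.64% DMSO final. Yolk sac edema was scored present/absent by brightfield microscopy.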

[8] = Tanguay_ZF_120hpf_AXIS_legacy: (Legacy) Oregon State University Tanguay Lab 120 Hour Post-fertilization zebrafish Assay for Body Axis Malformation (AID 2283635);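 for AC50: potency for an increased fraction of larvae scored with body axis malformation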
Procedure, shortened: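 Tropical 5D wild-type zebrafish embryos, dechorionated with pronase at 4 hpf, were placed singly in wells at 6 hpf and exposed statically to test chemical (0.64% DMSO final) at 28C until 120 hpf, then scored by brightfield for body axis defects.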

[9] = Tanguay_ZF_120hpf_EYE_legacy: (Legacy) Oregon State University Tanguay Lab 120 Hour Post-fertilization zebrafish Assay for Eye Malformation (AID 2283636);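 note: binary presence or absence of eye malformation scored by brightfield in 120 hpf larvae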
Procedure, shortened: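 5D wild-type embryos, pronase-dechorionated at 4 hpf; static exposure 6–120 hpf, 28C, dark; DMSO 0.64% final; 5uM trimethyltin chloride positive control. Binary eye-defect scoring at 120 hpf; dead embryos not scored.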

[10] = Tanguay_ZF_120hpf_JAW_legacy: (Legacy) Oregon State University Tanguay Lab 120 Hour Post-fertilization zebrafish Assay for Jaw Malformation (AID 2283638)
Procedure, shortened: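 Tropical 5D wild-type embryos, dechorionated with pronase at 4 hpf, were placed singly per well at 6 hpf and statically exposed at 28C until 120 hpf (0.64% DMSO final). Jaw malformation scored as present/absent by brightfield microscopy at 120 hpf, analyzed relative to DMSO.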

[11] = Tanguay_ZF_120hpf_OTIC_legacy: (Legacy) Oregon State University Tanguay Lab 120 Hour Post-fertilization zebrafish Assay for Otic Vesicle Malformation (AID 2283639)
Procedure, shortened: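 Brightfield scoring at 120 hpf, binary present/absent; DMSO negative control, 5uM trimethyltin chloride positive control. Static exposure at 28C, final DMSO 0.64% (vol/vol). Dead embryos not scored for malformation.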

[12] = Tanguay_ZF_120hpf_PE_legacy: (Legacy) Oregon State University Tanguay Lab 120 Hour Post-fertilization zebrafish Assay for Pericardial Edema (AID 2283640);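 for AC50: potency for increased incidence of pericardial edema versus DMSO baseline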
Procedure, shortened: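 Tropical 5D wild-type zebrafish embryos were exposed statically to 120 hpf at 28C, sealed and foil-covered, in 0.64% DMSO final. Pericardial edema was scored present/absent by brightfield microscopy; dead embryos were not scored.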

[13] = Tanguay_ZF_120hpf_BRAI_legacy: (Legacy) Oregon State University Tanguay Lab 120 Hour Post-fertilization zebrafish Assay for Brain Malformation (AID 2283641)
Procedure, shortened: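 Tropical 5D wild-type zebrafish embryos were exposed statically in sealed, foil-covered plates at 28C until 120 hpf, with 0.64% (vol/vol) final DMSO. Brain malformation was scored present/absent by brightfield microscopy, relative to DMSO baseline.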

[14] = LTEA_HepaRG_LDH_cytotoxicity: Cytotoxicity Assessment in the Life Technologies and Expression Analysis (LTEA) Assay (AID 2283563);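 for AC50: LDH activity released into spent culture medium as a marker of cell death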
Procedure, shortened: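 Differentiated human HepaRG cells, plated 48 h beforehand, were switched to serum-free induction medium and exposed for 48 h to eight half-log concentrations (top 100 uM) in 0.5% DMSO. LDH was measured in spent medium; activity was fitted relative to DMSO vehicle.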

[15] = TOX21_p53_BLA_p3_viability: Viability Assessment in the Tox21 HCT-116 p53 Agonism Beta-lactamase Assay, Phase 3 (AID 2283593);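 note: cells exposed to compound for 16 h before reading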
Procedure, shortened: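 HCT116 cells, 4000/well, dosed 5 h after plating by pin transfer (217-fold dilution from DMSO stock) and incubated 16 h at 37C, 5% CO2. Viability read as ATP luminescence with CellTiter-Glo after 30 min at room temperature.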

[16] = TOX21_p53_BLA_p5_viability: Viability Assessment in the Tox21 HCT-116 p53 Agonism Beta-lactamase Assay, Phase 5 (AID 2283600)
Procedure, shortened: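 Luciferase-coupled ATP quantitation of cells treated for 16 h (37C, 5% CO2) with test chemicals delivered in DMSO via a 217-fold dilution; 4000 cells/well; reagent incubated 30 min at room temperature before luminescence reading.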

[17] = Tanguay_ZF_120hpf_MORT_legacy: (Legacy) Oregon State University Tanguay Lab 120 Hour Post-fertilization zebrafish Assay for Mortality (AID 2283633)
Procedure, shortened: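 Dechorionated Tropical 5D wild-type zebrafish embryos, one per well from 6 hpf, were statically exposed at 28C in the dark until 120 hpf (0.64% DMSO final). Mortality was scored as present/absent by brightfield microscopy, fitted positively versus DMSO.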

[18] = Tanguay_ZF_120hpf_SNOU_legacy: (Legacy) Oregon State University Tanguay Lab 120 Hour Post-fertilization zebrafish Assay for Snout Malformation (AID 2283637)
Procedure, shortened: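 Binary brightfield scoring of snout malformation at 120 hpf. Dechorionated 5D wild-type embryos, one per well, static exposure from 6 hpf at 28C, sealed and dark; final DMSO 0.64% (vol/vol), DMSO as baseline; 5uM trimethyltin chloride positive control.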

[19] = Tanguay_ZF_120hpf_SOMI_legacy: (Legacy) Oregon State University Tanguay Lab 120 Hour Post-fertilization zebrafish Assay for Somite Malformation (AID 2283647)
Procedure, shortened: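 Tropical 5D wild-type zebrafish embryos, dechorionated with pronase at 4 hpf, were placed singly at 6 hpf and statically exposed until 120 hpf at 28C in 0.64% DMSO. Somite malformation was scored present/absent by brightfield microscopy versus DMSO.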

[20] = molecular target: Cellular tumor antigen p53 (Homo sapiens) (UniProt P04637); assay: TOX21_p53_BLA_p2_ratio: Tox21 HCT-116 p53 Agonism Beta-lactamase Assay, Ratio, Phase 2 (AID 2283592)
Procedure, shortened: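 Ratio endpoint: beta-lactamase cleavage of CCF4-AM, blue (460 nm) over green (530 nm). HCT116 reporter line; 16 h treatment, 37C; substrate 2 h RT.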

Measured: AC50

NC(=O)NO
not listed: [14] | [15] | [16] | [17] | [18] | [19] | [20]
inactive: all other assays above

COC(=O)c1c(Cl)c(Cl)c(C(=O)OC)c(Cl)c1Cl
not listed: [1] | [3] | [20]
inactive: all other assays above

On1ccccc1=S
inactive: [1] | [20] | [4] | [5] | [6] | [10] | [11] | [13]
active: [7] 0.0413 µM | [8] 0.0354 µM | [18] 0.206 µM | [12] 0.0293 µM

CC[C@H]1OC(=O)[C@H](C)[C@@H](O[C@H]2C[C@@](C)(OC)[C@@H](O)[C@H](C)O2)[C@H](C)[C@@H](O[C@@H]2O[C@H](C)C[C@H](N(C)C)[C@H]2O)[C@](C)(O)C[C@@H](C)C(=O)[C@H](C)[C@@H](O)[C@]1(C)O
not listed: [3] | [4] | [7] | [14] | [16] | [18] | [19] | [20]
inactive: all other assays above

CC(=O)c1ccc2c(c1)[C@H](NC(=O)c1ccc(F)cc1)[C@@H](O)C(C)(C)O2
not listed: [1] | [3] | [9] | [17] | [19] | [20]
inactive: all other assays above

O=C(CCCCCCCCc1cccnc1)N1CCC(C=C(c2ccccc2)c2ccccc2)CC1
active: [14] 36.8 µM | [2] 10 µM | [15] 28.2 µM
not listed: [1] | [3] | [16] | [17] | [19] | [20]
inactive: all other assays above

O=C(O)c1cccc(Oc2ccccc2)c1
inactive: [1] | [20] | [4] | [5] | [6] | [7] | [9] | [10] | [11] | [12] | [13]

CC/C(=C\C(=N/O)C(N)=O)C(C)[N+](=O)[O-] (configuration not stated)
not listed: [1] | [15] | [16] | [19] | [20]
inactive: all other assays above

CCOc1cccc(-n2cc(C(=O)N3CCN(c4cc(C(=O)O)c5ccccc5c4)CC3)nc2-c2ccc(C)cc2)c1
active: [2] 10.6 µM | [15] 28.6 µM | [4] 13.3 µM | [5] 58.1 µM | [6] 24.1 µM
not listed: [1] | [3] | [14] | [16] | [19] | [20]
inactive: all other assays above
